Source: PubChem BioAssay (Tox21)
Values joined by “and” are separate entries in the source; they are usually repeats but may differ in a detail not shown here. Equal entries are not always repeated. Inconclusive results are not listed. Where a call stands in place of a potency, no number is given. Some structures have more than one record in an assay (separate samples or runs), and their calls can disagree. Active and inactive are the calls of the source. Unless noted, calls come from the whole dose curve; as a rule, active = well fitted curve in the direction sought with a large enough effect in the repeat runs; inconclusive = weak or mixed curves; inactive = no such curve, though single readings can be large; an effect the other way counts as inactive or inconclusive.

Experiments:
[1] = qHTS assay to test for compound auto fluorescence at 535 nm (green) in HEK293 cells (AID 720680)
[2] = qHTS assay to test for compound auto fluorescence at 460 nm (blue) in HEK293 cell free culture (AID 720681)
Method in brief: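 Blue fluorescence (Ex 405/Em 460 nm, triamterene-equivalent) was read immediately after pin transfer of compound or DMSO into medium (DMEM, 10% FBS) without cells.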

[3] = qHTS assay to test for compound auto fluorescence at 535 nm (green) in HEK293 cell free culture (AID 720682)
Method in brief: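 Green-channel intensity (Ex/Em 485/535 nm) was recorded from compound-treated wells containing only DMEM with 10% FBS. Fluorescein provided the equivalency standard.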

[4] = qHTS assay to test for compound auto fluorescence at 590 nm (red) in HEK293 cell free culture (AID 720683)
Method in brief: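 Red-channel autofluorescence of compounds in culture medium (DMEM, 10% FBS), no cells, measured at 540/590 nm. Rose Bengal sodium is the reference fluorophore for equivalence.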

[5] = qHTS assay to test for compound auto fluorescence at 590 nm (red) in HepG2 cell free culture (AID 720684)
Method in brief: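 Steps: dispense MEM/10% FBS medium, no cells; pin compound or DMSO vehicle; read red channel, Ex/Em 540/590 nm. Output given as Rose Bengal sodium equivalents.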

[6] = qHTS assay to test for compound auto fluorescence at 460 nm (blue) in HepG2 cell free culture (AID 720685)
Method in brief: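 Compound (23 nL) or DMSO pinned into cell-free MEM with 10% FBS; blue fluorescence read at 405/460 nm excitation/emission, expressed as auto-fluorescence equivalency to triamterene.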

[7] = qHTS assay to test for compound auto fluorescence at 535 nm (green) in HepG2 cell free culture (AID 720686)
[8] = qHTS assay to test for compound auto fluorescence at 460 nm (blue) in HepG2 cells (AID 720687)
Method in brief: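 Blue-channel autofluorescence (Ex/Em 405/460 nm, triamterene-equivalent) was measured after 1 hr compound exposure at 37 C, 5% CO2. Cells were HepG2, plated overnight at 37 C in MEM plus 10% FBS.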

[9] = biological target: Glucocorticoid receptor (Homo sapiens) (UniProt P04150); test: qHTS assay to identify small molecule agonists of the glucocorticoid receptor (GR) signaling pathway (AID 720691; active = well fitted activation curve with a large enough effect in the signal ratio in the repeat runs, not every such curve was filed as active; the % refers to the signal ratio)
Chain of Glucocorticoid receptor (Homo sapiens) (P04150 whole entry, looked up): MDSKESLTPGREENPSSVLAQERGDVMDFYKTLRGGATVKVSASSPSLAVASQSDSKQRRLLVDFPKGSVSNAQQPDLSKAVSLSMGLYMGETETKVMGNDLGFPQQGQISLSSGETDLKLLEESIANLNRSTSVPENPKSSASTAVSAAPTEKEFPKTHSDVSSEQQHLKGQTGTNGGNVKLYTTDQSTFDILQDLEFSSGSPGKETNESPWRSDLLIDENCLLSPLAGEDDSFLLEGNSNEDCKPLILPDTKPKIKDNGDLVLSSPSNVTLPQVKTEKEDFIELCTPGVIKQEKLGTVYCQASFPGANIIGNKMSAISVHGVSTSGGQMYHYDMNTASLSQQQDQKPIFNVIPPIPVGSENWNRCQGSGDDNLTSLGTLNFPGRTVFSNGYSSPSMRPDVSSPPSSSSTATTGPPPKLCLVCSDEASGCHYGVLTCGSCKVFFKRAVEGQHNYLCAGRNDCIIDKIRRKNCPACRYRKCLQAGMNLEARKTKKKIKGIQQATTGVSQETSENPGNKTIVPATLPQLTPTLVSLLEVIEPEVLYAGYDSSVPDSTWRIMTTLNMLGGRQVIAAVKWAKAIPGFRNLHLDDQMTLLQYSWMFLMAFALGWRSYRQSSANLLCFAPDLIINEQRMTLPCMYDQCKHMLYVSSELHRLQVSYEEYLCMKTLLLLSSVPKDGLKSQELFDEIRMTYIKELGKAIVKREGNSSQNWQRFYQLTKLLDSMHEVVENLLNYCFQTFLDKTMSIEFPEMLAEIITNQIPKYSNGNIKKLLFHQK
Method in brief: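 Agonist mode in a HeLa line carrying a GRE-controlled beta-lactamase reporter. Compounds act for 18 h at 37 C before a 2 h room-temperature FRET substrate step and fluorescence reading.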

[10] = biological target: Glucocorticoid receptor (Homo sapiens) (UniProt P04150); test: qHTS assay to identify small molecule antagonists of the glucocorticoid receptor (GR) signaling pathway (AID 720692; active = well fitted inhibition curve with a large enough effect in the signal ratio in the repeat runs, not every such curve was filed as active; the % refers to the signal ratio; note: potency is the fitted concentration of half-maximal effect)
Method in brief: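 Cells plated, rested 4 h at 37 C/5% CO2; compounds in DMSO pin-transferred; dexamethasone added to 5 nM final; 18 h at 37 C; B/G FRET substrate added, 2 h room temperature; fluorescence measured.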

[11] = qHTS assay for identifying genotoxic compounds that show differential cytotoxicity against isogenic chicken DT40 cell lines with known DNA damage response pathways - wild type cell line (AID 743012); note: nearly all actives have a fitted effect of over 60% in size; note: potency is the fitted concentration of half-maximal effect
Method in brief: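 Cells (DT40 wild type, 300/well) are treated with DMSO-dissolved compounds after a ~0.5 h pre-incubation and kept 40 h at 37 C/5% CO2. Viability is then measured by CellTiter-Glo luminescence following 30 min at room temperature.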

[12] = qHTS assay for identifying genotoxic compounds that show differential cytotoxicity against isogenic chicken DT40 cell lines with known DNA damage response pathways - Rev3 mutant cell line (AID 743014); note: nearly all actives have a fitted effect of over 55% in size; note: potency is the fitted concentration of half-maximal effect
[13] = qHTS assay for identifying genotoxic compounds that show differential cytotoxicity against isogenic chicken DT40 cell lines with known DNA damage response pathways - Rad54/Ku70 mutant cell line (AID 743015); note: nearly all actives have a fitted effect of over 60% in size; note: potency is the fitted concentration of half-maximal effect
[14] = qHTS assay to identify small molecule antagonists of the androgen receptor (AR) signaling pathway - cell viability counter screen (AID 743033; note: nearly all actives have a fitted effect of over 45% in size; note: potency is the fitted concentration of half-maximal effect)
[15] = qHTS assay to identify small molecule antagonists of the androgen receptor (AR) signaling pathway using the MDA cell line - cell viability counter screen (AID 743041; note: nearly all actives have a fitted effect of over 45% in size; note: potency is the fitted concentration of half-maximal effect)
Method in brief: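 Cells were plated at 3,000 per well and left 5 h. Compounds in DMSO were then pinned in, followed by R1881. After 16 h at 37C, CellTiter-Fluor fluorescence gave viability.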

[16] = qHTS assay to identify small molecule antagonists of the glucocorticoid receptor (GR) signaling pathway - cell viability counter screen (AID 720693); note: nearly all actives have a fitted effect of over 55% in size
[17] = biological target: Androgen receptor (Homo sapiens) (UniProt P10275); test: qHTS assay to identify small molecule antagonists of the androgen receptor (AR) signaling pathway (AID 743035; active = well fitted inhibition curve with a large enough effect in the signal ratio in the repeat runs, not every such curve was filed as active; the % refers to the signal ratio)
Chain of Androgen receptor (Homo sapiens) (P10275 whole entry, looked up): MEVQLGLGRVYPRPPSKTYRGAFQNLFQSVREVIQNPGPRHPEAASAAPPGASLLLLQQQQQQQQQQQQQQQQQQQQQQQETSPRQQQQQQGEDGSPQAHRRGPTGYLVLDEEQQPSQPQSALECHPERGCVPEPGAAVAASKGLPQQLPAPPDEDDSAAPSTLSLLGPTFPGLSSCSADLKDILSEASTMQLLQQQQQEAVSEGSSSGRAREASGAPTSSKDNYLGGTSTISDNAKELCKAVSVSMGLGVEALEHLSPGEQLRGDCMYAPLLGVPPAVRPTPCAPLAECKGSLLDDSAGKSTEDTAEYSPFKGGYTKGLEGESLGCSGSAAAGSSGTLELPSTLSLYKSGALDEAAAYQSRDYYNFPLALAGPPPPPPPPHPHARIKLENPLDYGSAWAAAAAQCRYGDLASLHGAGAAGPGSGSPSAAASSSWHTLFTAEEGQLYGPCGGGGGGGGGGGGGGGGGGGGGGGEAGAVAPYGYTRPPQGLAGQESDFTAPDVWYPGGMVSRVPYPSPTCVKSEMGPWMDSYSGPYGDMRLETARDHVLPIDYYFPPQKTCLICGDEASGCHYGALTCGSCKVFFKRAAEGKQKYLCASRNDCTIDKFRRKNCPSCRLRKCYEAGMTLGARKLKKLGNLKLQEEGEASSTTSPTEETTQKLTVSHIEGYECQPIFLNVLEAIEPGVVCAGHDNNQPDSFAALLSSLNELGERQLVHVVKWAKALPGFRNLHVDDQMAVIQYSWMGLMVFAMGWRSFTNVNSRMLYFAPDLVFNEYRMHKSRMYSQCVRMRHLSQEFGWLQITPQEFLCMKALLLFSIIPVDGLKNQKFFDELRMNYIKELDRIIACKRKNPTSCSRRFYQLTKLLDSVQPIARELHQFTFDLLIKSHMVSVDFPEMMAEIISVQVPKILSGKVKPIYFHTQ
Method in brief: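 Antagonism is scored as loss of R1881-driven beta-lactamase reporter expression in HEK293 cells carrying the reporter under a UAS element, after 16 h co-treatment at 37C and a 2 h room-temperature FRET substrate read.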

[18] = biological target: Androgen receptor (Homo sapiens) (UniProt P10275); test: qHTS assay to identify small molecule agonists of the androgen receptor (AR) signaling pathway (AID 743036; active = well fitted activation curve with a large enough effect in the signal ratio in the repeat runs, with a control signal flat, not every such curve was filed as active; the % refers to the signal ratio)
Method in brief: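 Cell-based FRET reporter assay: HEK293 line with a UAS-beta-lactamase construct, compounds added in DMSO, 16 h exposure at 37C, then 2 h substrate step at room temperature and fluorescence intensity read.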

[19] = biological target: Androgen receptor (Homo sapiens) (UniProt P10275); test: qHTS assay to identify small molecule agonists of the androgen receptor (AR) signaling pathway using the MDA cell line (AID 743040; note: nearly all actives have a fitted effect of over 20% in size)
Method in brief: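 Cells plated, 5 h at 37C/0% CO2; compound or DMSO pinned; 16 h at 37C; ONE-Glo added; luminescence measured after 30 min at room temperature. Reporter line: MDA-kb2 with MMTV-luciferase responsive to AR and GR.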

[20] = biological target: Androgen receptor (Homo sapiens) (UniProt P10275); test: qHTS assay to identify small molecule antagonists of the androgen receptor (AR) signaling pathway using the MDA cell line (AID 743042; note: nearly all actives have a fitted effect of over 55% in size)
Method in brief: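 Antagonist mode: compounds plus R1881 agonist added to MDA-kb2 AR-luc cells, incubated 16 h at 37C. Luciferase reporter luminescence quantified, with multiplexed CellTiter-Fluor readout for cell viability.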

| SMILES | Potency [1] | outcome [2] | Potency [3] | Potency [4] | Potency [5] | outcome [6] | Potency [7] | outcome [8] | Potency [9] | Potency [10] | Potency [11] | Potency [12] | Potency [13] | Potency [14] | Potency [15] | Potency [16] | Potency [17] | outcome [18] | Potency [19] | Potency [20] |
| --- | --- | --- | --- | --- | --- | --- | --- | --- | --- | --- | --- | --- | --- | --- | --- | --- | --- | --- | --- | --- |
| C[C@]12CC[C@H]3[C@@H](CCC4=CC(=O)CC[C@@]43C)[C@@H]1CC[C@@H]2C(=O)CO | inactive | inactive | inactive | inactive | inactive | inactive | inactive | inactive | inactive | 811 nM (active) and 977 nM (active) | 6.86 µM (active) | 9.69 µM (active) | 8.63 µM (active) | inactive | inactive |  |  |  |  |  |
| CCCC(=O)O | inactive | inactive | inactive | inactive | inactive | inactive | inactive | inactive | inactive | inactive | inactive | inactive | inactive | inactive | inactive |  |  |  |  |  |
| CCCCNS(=O)(=O)c1ccccc1 | inactive | inactive | inactive | inactive | inactive | inactive | inactive | inactive | inactive | inactive | inactive | inactive |  | inactive | inactive | inactive |  |  |  |  |
| O=S(=O)(O)c1ccc(O)cc1 | inactive | inactive | inactive | inactive | inactive | inactive | inactive | inactive | inactive | inactive | inactive | inactive | inactive | inactive | inactive | inactive |  |  |  |  |
| C#C[C@]1(O)CC[C@H]2[C@@H]3CCC4=Cc5oncc5C[C@]4(C)[C@H]3CC[C@@]21C | inactive | inactive | inactive | inactive | inactive | inactive | inactive | inactive | inactive | 5.35 µM (active) | 9.69 µM (active) | inactive and 24.3 µM (active) |  | inactive and 38.9 µM (active) | inactive |  |  |  |  |  |
| C=C(C)C(=O)OCCOC(=O)C(=C)C | inactive | inactive | inactive | inactive | inactive | inactive | inactive | inactive | inactive | inactive | inactive |  | inactive | inactive | inactive |  | inactive | inactive | inactive | inactive |
| CNCCCC12CCC(c3ccccc31)c1ccccc12 | inactive | inactive | inactive | inactive | inactive | inactive | inactive | inactive | inactive | inactive | 10.6 µM (active) and 6.86 µM (active) | 21.1 µM (active) and 12.2 µM (active) | 13.3 µM (active) and 6.86 µM (active) | inactive and 43.6 µM (active) | 61.1 µM (active) |  |  |  |  |  |
| O=C(c1ccccc1)c1ccc(O)cc1O | inactive | inactive | inactive | inactive | inactive | inactive | inactive | inactive | inactive | inactive | inactive |  |  | inactive | inactive | inactive |  |  |  |  |
| O=Cc1ccccc1O | inactive | inactive | inactive | inactive | inactive | inactive | inactive | inactive | inactive | inactive | inactive |  |  | inactive | inactive | inactive |  |  |  |  |
| CC(C)(C)NC(=O)[C@H]1CC[C@H]2[C@@H]3CC[C@H]4NC(=O)C=C[C@]4(C)[C@H]3CC[C@]12C | inactive | inactive | inactive | inactive | inactive | inactive | inactive | inactive | inactive | inactive | inactive | inactive and 60.4 µM (active) and 27.3 µM (active) |  | inactive | inactive |  |  |  |  |  |
| COC(=O)Nc1nc2ccc(S(=O)c3ccccc3)cc2[nH]1 (centres undefined) | inactive | inactive | inactive | inactive | inactive | inactive | inactive | inactive | inactive | inactive | 9.44 µM (active) and 6.85 µM (active) | 11.9 µM (active) and 6.11 µM (active) | 13.3 µM (active) and 8.63 µM (active) | inactive | inactive | inactive |  |  |  |  |
| OC(CCl)CCl | inactive | inactive | inactive | inactive | inactive | inactive | inactive | inactive | inactive | inactive | inactive |  |  | inactive | inactive | inactive |  |  |  |  |
| CN1C(C(=O)Nc2ccccn2)=C(O)c2ccccc2S1(=O)=O | inactive | inactive | inactive | inactive | inactive | inactive | inactive | inactive | inactive | inactive | inactive |  | inactive | inactive | inactive | inactive |  |  |  |  |
| CCCCC/C=C/C=C/C=O | inactive | inactive | inactive | inactive | inactive | inactive | inactive | inactive | inactive | 49 µM (active) | 19.3 µM (active) | inactive and 21.7 µM (active) | inactive and 17.2 µM (active) | inactive | inactive |  |  |  |  |  |
| Nc1ccc(Cl)cc1Cl | inactive | inactive | inactive | inactive | inactive | inactive | inactive | inactive | inactive | inactive | inactive | inactive |  | inactive | inactive |  |  |  |  |  |
